Holding throughout (assay): DAPPL (digital affinity profiling via proximity ligation, sequencing); 10 mM Tris-HCl pH 7.5, 50 mM NaCl, 1 mM DTT, 4% glycerol, room temperature, 30 min; GST-TFs on glutathione beads, 16-mer random dsDNA library, 0.1% formaldehyde crosslink after washing; high values mean tight binding
Assay [1] concerns the target T1, FEV (Homo sapiens, UniProt Q99581 1-238).
T1 sequence: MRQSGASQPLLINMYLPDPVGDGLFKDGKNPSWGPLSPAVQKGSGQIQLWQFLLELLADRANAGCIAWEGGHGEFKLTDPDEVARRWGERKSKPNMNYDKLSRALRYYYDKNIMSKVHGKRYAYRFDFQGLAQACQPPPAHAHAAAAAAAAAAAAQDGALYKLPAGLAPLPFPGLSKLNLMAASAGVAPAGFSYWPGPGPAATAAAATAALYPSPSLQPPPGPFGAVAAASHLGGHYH
The following applies: protein: recombinant; tags: N-terminal GST; dsDNA, one strand shown. The method in brief:
(§1)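 Pools were built from human transcription factors expressed in yeast as GST fusions, captured on glutathione beads and DNA-barcoded, along with a tag-only sample. Incubation with 200 nmole of a 16-mer random double-stranded DNA library lasted 30 min at room temperature in Tris/NaCl/DTT/glycerol buffer, and was followed by washing, 0.1% formaldehyde crosslinking, proximity ligation, PCR amplification and Illumina NextSeq500 sequencing. Binding signal is the quotient of each hexamer's read frequency for a factor and its frequency for the tag-only sample.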

Assay [2] has as its target ETV5 (Homo sapiens, UniProt P41161 1-510). The following applies: protein: recombinant; tags: N-terminal GST; dsDNA, one strand shown. Put shortly: as §1
Assay [3] has as its target HSF1 (Homo sapiens, UniProt Q00613 1-529). The following applies: protein: recombinant; tags: N-terminal GST; chain copies: 3; dsDNA, one strand shown. Put shortly:
as §1

In assay [4] the target is T2, SPIC (Homo sapiens, UniProt Q8N5J4 1-248).
T2 sequence: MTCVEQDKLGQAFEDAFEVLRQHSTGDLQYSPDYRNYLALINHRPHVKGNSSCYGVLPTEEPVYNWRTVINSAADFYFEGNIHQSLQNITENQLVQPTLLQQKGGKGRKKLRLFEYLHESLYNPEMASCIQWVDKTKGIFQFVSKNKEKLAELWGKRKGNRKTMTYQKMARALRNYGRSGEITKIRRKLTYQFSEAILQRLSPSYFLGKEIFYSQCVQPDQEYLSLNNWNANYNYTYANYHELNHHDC
The following applies: protein: recombinant; tags: N-terminal GST; dsDNA, one strand shown. Put shortly:
as §1

Assay [5] deals with ELF4 (Homo sapiens, UniProt Q99607 1-663). The following applies: protein: recombinant; tags: N-terminal GST; dsDNA, one strand shown. The method in brief: as §1
Assay [6] deals with T3, ELK4 (Homo sapiens, UniProt P28324-2 1-405).
T3 sequence: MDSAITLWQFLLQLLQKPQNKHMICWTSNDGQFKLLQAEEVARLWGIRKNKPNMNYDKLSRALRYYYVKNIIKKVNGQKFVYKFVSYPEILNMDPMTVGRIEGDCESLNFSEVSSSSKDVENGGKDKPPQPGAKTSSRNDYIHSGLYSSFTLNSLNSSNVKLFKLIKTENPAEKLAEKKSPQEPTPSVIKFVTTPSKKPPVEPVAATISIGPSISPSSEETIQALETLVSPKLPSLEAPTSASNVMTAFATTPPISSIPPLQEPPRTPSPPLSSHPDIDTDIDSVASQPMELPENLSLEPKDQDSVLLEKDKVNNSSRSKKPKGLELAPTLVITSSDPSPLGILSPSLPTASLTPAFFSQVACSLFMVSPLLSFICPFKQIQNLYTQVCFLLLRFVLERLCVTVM
The following applies: protein: recombinant; tags: N-terminal GST; dsDNA, one strand shown. Put shortly: as §1

In assay [7] the target is T4, ETV2 (Homo sapiens, UniProt O00321 1-342).
T4 sequence: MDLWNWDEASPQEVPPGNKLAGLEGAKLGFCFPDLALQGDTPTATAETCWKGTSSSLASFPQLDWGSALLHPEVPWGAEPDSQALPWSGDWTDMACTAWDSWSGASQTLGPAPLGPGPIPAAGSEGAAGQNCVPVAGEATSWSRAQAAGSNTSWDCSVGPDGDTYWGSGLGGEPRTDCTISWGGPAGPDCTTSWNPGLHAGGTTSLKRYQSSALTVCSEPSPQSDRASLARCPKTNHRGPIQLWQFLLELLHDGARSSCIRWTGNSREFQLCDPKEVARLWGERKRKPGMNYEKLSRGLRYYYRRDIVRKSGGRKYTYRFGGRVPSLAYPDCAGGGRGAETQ
The following applies: protein: recombinant; tags: N-terminal GST; dsDNA, one strand shown. Put shortly: as §1

The target in assay [8] is T5, ELF3 (Homo sapiens, UniProt P78545 1-371).
T5 sequence: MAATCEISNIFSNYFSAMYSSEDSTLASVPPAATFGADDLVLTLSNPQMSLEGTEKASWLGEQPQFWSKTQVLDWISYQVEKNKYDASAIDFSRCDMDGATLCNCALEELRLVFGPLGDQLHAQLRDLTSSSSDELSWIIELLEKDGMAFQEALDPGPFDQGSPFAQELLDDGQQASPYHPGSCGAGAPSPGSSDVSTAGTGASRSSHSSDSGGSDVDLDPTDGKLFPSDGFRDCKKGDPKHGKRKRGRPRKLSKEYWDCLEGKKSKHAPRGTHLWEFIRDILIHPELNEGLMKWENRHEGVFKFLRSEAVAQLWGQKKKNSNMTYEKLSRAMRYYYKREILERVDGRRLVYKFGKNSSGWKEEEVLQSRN
The following applies: protein: recombinant; tags: N-terminal GST; dsDNA, one strand shown. Put shortly:
as §1

Assay [9] has as its target CRX (Homo sapiens, UniProt O43186 1-299). The following applies: protein: recombinant; tags: N-terminal GST; dsDNA, one strand shown. Put shortly: as §1
The target in assay [10] is ETV1 (Homo sapiens, UniProt P50549 1-477). The following applies: protein: recombinant; tags: N-terminal GST; dsDNA, one strand shown. The method in brief:
as §1

Assay [11] has as its target T6, ERF (Homo sapiens, UniProt P50548 1-548).
T6 sequence: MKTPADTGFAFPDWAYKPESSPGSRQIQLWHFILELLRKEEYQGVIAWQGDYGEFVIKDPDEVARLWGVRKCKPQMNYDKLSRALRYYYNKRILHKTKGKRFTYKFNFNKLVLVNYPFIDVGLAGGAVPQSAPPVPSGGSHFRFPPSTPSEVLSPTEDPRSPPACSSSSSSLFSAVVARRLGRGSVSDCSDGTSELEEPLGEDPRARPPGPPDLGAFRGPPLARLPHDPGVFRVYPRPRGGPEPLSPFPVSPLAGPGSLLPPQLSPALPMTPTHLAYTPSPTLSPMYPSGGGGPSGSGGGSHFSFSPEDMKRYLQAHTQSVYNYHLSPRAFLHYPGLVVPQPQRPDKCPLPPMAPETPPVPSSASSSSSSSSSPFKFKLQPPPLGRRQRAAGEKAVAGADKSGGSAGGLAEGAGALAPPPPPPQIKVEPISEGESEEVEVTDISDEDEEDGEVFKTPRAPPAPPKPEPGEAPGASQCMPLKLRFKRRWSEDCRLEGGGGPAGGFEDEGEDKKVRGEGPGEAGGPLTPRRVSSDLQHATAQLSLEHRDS
The following applies: protein: recombinant; tags: N-terminal GST; dsDNA, one strand shown. The method in brief:
as §1

The target in assay [12] is T7, ETV3L (Homo sapiens, UniProt Q6ZN32 1-361).
T7 sequence: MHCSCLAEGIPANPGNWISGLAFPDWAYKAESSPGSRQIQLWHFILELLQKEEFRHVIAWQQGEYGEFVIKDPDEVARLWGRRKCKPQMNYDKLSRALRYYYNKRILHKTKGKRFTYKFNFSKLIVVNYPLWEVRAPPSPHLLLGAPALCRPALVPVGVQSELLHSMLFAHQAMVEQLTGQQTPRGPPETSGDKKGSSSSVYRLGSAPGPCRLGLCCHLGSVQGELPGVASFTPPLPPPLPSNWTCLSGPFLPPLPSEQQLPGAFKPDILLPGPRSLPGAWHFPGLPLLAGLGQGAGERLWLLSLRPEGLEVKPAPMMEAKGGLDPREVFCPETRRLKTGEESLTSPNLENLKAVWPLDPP
The following applies: protein: recombinant; tags: N-terminal GST; dsDNA, one strand shown. Put shortly: as §1

Assay [13] has as its target T8, ETS2 (Homo sapiens, UniProt P15036 1-469).
T8 sequence: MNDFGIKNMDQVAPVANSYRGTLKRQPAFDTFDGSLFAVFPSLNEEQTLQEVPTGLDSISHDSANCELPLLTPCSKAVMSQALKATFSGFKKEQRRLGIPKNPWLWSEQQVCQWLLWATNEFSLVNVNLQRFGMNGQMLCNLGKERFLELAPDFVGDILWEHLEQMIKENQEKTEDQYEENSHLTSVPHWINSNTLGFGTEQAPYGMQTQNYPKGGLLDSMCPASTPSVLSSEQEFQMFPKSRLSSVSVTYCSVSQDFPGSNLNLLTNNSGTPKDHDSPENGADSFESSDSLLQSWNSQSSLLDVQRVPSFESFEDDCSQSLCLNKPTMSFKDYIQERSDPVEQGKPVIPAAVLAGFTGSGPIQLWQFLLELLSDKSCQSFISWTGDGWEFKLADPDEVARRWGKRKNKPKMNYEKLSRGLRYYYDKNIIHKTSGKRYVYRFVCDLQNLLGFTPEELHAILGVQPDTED
The following applies: protein: recombinant; tags: N-terminal GST; dsDNA, one strand shown. The method in brief:
as §1

The target of assay [14] is T9, SPDEF (Homo sapiens, UniProt O95238 1-335).
T9 sequence: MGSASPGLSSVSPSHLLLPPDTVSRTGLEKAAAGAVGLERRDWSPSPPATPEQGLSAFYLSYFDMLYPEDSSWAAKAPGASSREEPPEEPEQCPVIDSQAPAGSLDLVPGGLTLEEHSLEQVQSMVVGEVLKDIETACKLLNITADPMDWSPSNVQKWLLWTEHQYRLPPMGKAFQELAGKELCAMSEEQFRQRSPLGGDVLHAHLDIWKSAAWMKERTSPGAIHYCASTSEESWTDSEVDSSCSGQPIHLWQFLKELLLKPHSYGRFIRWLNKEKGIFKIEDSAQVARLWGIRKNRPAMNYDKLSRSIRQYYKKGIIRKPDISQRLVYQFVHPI
The following applies: protein: recombinant; tags: N-terminal GST; dsDNA, one strand shown. The method in brief: as §1

Assay [15] deals with T10, ETV7 (Homo sapiens, UniProt Q9Y603 1-341).
T10 sequence: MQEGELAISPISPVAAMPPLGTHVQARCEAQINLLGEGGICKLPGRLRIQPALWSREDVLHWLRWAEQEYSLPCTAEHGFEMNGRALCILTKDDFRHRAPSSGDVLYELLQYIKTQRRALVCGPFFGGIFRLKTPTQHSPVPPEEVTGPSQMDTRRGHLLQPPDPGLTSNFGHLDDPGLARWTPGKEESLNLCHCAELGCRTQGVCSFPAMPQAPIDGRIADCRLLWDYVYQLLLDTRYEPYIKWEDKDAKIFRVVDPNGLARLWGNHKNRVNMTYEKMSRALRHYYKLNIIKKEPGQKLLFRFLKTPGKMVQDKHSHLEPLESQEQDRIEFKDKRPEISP
The following applies: protein: recombinant; tags: N-terminal GST; dsDNA, one strand shown. Put shortly:
as §1

The target in assay [16] is T11, ELF5 (Homo sapiens, UniProt Q9UKW6-2 1-255).
T11 sequence: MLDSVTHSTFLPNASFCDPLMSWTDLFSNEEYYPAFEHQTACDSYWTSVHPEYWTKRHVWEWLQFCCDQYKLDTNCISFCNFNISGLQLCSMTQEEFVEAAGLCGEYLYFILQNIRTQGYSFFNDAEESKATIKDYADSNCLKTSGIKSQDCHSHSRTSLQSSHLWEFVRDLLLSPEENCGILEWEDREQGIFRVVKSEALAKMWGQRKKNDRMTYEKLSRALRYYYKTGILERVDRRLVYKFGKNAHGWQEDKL
The following applies: protein: recombinant; tags: N-terminal GST; dsDNA, one strand shown. Put shortly:
as §1

Assay [17] addresses T12, ETV3 (Homo sapiens, UniProt P41162-2 1-143).
T12 sequence: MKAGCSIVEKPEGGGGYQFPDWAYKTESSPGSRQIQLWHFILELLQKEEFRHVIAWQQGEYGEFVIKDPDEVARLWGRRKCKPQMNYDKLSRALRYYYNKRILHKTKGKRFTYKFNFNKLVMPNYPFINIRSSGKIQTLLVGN
The following applies: protein: recombinant; tags: N-terminal GST; dsDNA, one strand shown. Put shortly: as §1

For assay [18], the target named is ETV6 (Homo sapiens, UniProt P41212 1-452). The following applies: protein: recombinant; tags: N-terminal GST; dsDNA, one strand shown. Put shortly: as §1

This passage reports binding signal results from paper PMC7862700, “An all-to-all approach to the identification of sequence-specific readers for epigenetic DNA modifications on cytosine”.

ETV5, sequence (P41161 whole entry): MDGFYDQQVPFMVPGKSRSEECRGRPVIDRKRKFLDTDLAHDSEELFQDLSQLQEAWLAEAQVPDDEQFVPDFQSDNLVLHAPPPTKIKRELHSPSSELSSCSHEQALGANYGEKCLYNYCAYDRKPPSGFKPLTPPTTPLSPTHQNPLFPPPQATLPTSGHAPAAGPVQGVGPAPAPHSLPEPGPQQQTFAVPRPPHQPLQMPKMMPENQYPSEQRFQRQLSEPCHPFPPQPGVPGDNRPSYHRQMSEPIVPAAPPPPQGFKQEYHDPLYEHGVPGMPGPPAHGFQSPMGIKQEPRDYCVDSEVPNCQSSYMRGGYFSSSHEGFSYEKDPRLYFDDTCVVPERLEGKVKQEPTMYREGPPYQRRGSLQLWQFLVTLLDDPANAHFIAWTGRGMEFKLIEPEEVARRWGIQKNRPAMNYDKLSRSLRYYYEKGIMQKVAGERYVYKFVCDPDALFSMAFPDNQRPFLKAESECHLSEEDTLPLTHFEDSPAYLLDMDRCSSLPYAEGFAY
CRX, sequence (O43186 whole entry): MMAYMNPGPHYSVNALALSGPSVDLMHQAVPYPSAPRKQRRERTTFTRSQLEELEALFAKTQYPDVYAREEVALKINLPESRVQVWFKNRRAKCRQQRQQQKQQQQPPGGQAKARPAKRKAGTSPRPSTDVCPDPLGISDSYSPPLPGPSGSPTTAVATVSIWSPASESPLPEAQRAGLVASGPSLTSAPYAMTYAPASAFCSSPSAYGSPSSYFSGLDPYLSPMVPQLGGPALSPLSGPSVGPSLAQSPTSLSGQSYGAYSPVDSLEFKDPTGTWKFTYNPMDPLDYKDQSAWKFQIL
ELF4, sequence (Q99607 whole entry): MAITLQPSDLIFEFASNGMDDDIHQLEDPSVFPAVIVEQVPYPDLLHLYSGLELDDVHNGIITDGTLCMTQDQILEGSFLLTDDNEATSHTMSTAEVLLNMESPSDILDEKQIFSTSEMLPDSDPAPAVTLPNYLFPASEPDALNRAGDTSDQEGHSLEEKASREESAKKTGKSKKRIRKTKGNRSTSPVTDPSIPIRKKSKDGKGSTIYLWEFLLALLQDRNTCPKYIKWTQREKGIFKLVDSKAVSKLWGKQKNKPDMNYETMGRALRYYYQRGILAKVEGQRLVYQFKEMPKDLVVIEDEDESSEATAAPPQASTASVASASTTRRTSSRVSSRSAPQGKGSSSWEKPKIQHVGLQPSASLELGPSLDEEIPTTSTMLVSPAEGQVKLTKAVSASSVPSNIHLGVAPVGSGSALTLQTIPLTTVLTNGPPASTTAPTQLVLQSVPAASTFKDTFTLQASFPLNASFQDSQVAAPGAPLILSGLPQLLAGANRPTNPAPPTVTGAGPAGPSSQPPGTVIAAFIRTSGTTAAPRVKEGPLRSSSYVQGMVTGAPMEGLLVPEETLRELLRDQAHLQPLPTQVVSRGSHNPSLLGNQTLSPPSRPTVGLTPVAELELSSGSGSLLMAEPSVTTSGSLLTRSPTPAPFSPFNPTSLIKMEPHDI
ETV6, sequence (P41212 whole entry): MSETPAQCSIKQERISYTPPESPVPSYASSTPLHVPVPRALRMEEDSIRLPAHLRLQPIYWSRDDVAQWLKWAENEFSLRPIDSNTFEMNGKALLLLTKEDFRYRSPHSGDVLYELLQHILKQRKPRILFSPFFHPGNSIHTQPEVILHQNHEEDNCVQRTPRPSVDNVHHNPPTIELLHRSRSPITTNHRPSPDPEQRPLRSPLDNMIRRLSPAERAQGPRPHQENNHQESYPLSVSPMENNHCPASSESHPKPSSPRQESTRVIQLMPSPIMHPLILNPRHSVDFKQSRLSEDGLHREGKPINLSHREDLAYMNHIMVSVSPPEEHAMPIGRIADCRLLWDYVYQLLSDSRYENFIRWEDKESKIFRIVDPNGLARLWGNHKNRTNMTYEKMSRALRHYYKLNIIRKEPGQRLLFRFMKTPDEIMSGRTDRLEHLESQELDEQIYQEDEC
HSF1, sequence (Q00613 whole entry): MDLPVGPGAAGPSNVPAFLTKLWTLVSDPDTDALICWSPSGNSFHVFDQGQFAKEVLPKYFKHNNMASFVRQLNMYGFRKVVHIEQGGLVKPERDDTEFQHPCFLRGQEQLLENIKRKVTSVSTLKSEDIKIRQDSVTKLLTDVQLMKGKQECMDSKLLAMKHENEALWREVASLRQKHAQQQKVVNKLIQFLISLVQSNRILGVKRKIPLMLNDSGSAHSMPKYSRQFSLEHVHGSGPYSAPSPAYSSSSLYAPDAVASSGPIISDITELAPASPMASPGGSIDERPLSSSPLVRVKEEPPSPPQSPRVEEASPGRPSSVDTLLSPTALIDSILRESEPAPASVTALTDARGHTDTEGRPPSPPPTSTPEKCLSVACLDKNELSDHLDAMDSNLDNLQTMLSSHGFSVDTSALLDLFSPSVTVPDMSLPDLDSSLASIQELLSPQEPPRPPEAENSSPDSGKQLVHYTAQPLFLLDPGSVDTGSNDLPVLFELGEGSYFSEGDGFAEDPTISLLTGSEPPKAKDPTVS
ETV1, sequence (P50549 whole entry): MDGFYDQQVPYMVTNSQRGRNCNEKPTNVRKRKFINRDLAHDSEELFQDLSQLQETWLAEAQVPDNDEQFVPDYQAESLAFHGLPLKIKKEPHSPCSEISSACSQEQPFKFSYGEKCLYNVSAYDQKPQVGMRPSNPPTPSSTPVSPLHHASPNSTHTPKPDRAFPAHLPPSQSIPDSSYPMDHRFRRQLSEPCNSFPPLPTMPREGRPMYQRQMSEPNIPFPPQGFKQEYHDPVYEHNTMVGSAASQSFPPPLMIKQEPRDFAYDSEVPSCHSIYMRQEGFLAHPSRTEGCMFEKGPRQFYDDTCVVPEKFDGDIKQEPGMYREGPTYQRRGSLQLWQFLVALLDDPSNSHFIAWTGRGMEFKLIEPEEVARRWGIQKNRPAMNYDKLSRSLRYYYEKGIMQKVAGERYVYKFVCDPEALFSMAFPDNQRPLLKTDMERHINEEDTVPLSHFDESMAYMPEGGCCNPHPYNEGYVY

Consider TACTCC, for which the binding signal in [1] is 1.25 fold enrichment (6-mer frequency, TF over GST control); in assay [2] it was 1.27 fold enrichment (6-mer frequency, TF over GST control); in assay [3], 1.18 fold enrichment (6-mer frequency, TF over GST control); in [4] it was 1.23 fold enrichment (6-mer frequency, TF over GST control); in assay [5], 1.26 fold enrichment (6-mer frequency, TF over GST control); in [6], 1.19 fold enrichment (6-mer frequency, TF over GST control). In addition, the binding signal in assay [7] was 1.25 fold enrichment (6-mer frequency, TF over GST control); in [8], 1.11 fold enrichment (6-mer frequency, TF over GST control); in assay [9], 1.26 fold enrichment (6-mer frequency, TF over GST control); in assay [10], 1.24 fold enrichment (6-mer frequency, TF over GST control); in assay [11], 1.34 fold enrichment (6-mer frequency, TF over GST control); in [12], 1.26 fold enrichment (6-mer frequency, TF over GST control). Also, the binding signal in assay [13] is 1.37 fold enrichment (6-mer frequency, TF over GST control); in [14] it was 1.29 fold enrichment (6-mer frequency, TF over GST control); in assay [15], 1.21 fold enrichment (6-mer frequency, TF over GST control); in [16] it was 1.15 fold enrichment (6-mer frequency, TF over GST control); in assay [17] it was 1.33 fold enrichment (6-mer frequency, TF over GST control); in assay [18], 1.23 fold enrichment (6-mer frequency, TF over GST control).
